Sampled rows, rich in hits. Any-hit rate of the full collection: about 1.2%.
MLL AF4-AF9 inh: inhibitors of AF4 peptide binding to AF9, primary screen, biochemical, AlphaScreen, biotin-AF4 peptide, FLAG-AF9, single point | Protein AF-9 (Homo sapiens), P42568 | hit rate 0.47% among 350,000 | inhibition, % at 10 µM;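 active means every replicate reaching a set inhibition limit, whatever the replicate mean, cut at about 25% in these data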;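 further: 0% = plate neutral control median and 100% = total signal loss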
RAD54 branch: inhibitors of human RAD54 branch migration, primary screen, biochemical, fluorescence, single point. DNA repair and recombination protein RAD54-like (Homo sapiens), Q92698. RAD54 Holliday junction branch migration, FAM/BHQ fluorescence. inhibition, % at 10.4 µM. hit rate 0.14% among 360,000;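 active means mean normalized replicate activity at least 40 and at least half of replicates scoring 40 or more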;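 further: 0% = median of neutral control wells and 100% = median of positive control wells; inhibitors cause a drop in the FAM fluorescence signal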
N-glyco inh: increase of ERlucT glycosylation luciferase signal, primary screen, N-linked glycosylation inhibitor project, D54 ERlucT cells, luminescence, set 2; D54 ERlucT glycosylation luciferase reporter, 24 h; percent of 100 nM tunicamycin response; reporter increase, % at 12.5 µM; hit rate 0.23% among 360,000;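 active means mean luciferase reporter signal, scaled so untreated is 0 and the glycosylation-blocking control 100, at or above a set limit in every replicate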;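 further: luciferase carries N-glycosylation sites so blocking glycosylation raises the light; 0% = median of neutral control wells and 100% = median of 100 nM tunicamycin wells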
Casp6 inh: human caspase-6 inhibitors, primary screen, biochemical, VEID-R110 fluorescence, single point, set 2 | P55212 | purified caspase-6, Z-VEID-R110 cleavage fluorescence | inhibition, % at 12.5 µM | hit rate 0.53% among 350,000 | AID 686996, 2013;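 active means mean inhibition across replicates at least about 35%, with every replicate also reaching that limit, limit read from the data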;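 further: 0% = median of neutral control wells and 100% = no fluorescence left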
Target sequence (P55212 24-179 limits assumed): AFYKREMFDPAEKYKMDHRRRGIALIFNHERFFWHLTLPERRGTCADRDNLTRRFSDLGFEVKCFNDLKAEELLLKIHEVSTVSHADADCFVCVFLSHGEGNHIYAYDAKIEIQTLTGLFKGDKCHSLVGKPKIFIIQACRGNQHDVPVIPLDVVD
Target sequence (P55212 194-293 limits assumed): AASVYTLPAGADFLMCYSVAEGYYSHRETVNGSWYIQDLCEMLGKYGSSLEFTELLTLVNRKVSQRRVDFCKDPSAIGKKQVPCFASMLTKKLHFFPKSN
RAD52 inh: RAD52 DNA annealing inhibitors, primary screen, biochemical, FRET, single point, set 2; DNA repair protein RAD52 homolog (Homo sapiens), P43351; hit rate 0.46% among 360,000; inhibition, % at 18.7 µM; recombinant RAD52 DNA annealing, FRET fluorescence; AID 651710, 2012;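 active means every replicate showing at least 50% inhibition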
Starred values were filed as active, the others as inactive; i = inactive; ? = inconclusive; · = not tested or not shown.

SMILES	MLL AF4-AF9 inh	RAD54 branch	N-glyco inh	Casp6 inh	RAD52 inh
COc1ccccc1NC1=C(NC(C)=O)C(=O)c2ccccc2C1=O	9	·	4	11	-15
COc1ccc2c3c(n(C)c2c1)[C@@H](CO)NCC31CN(Cc2ccccc2Cl)C1	39*	·	·	-3	6
C[C@@H]1CN([C@H](C)CO)C(=O)c2c(c3ccccc3n2C)-c2ccccc2CO[C@H]1CN(C)C(=O)CCN(C)C	3	4	·	-1	57*
C[C@H](CO)N1C[C@H](C)[C@@H](CN(C)CC2CCCC2)Oc2cc(C#CCN(C)C)ccc2S1(=O)=O	9	·	·	1	9
COc1ccc2c3c(n(C)c2c1)[C@@H](CO)N(CC1CC1)CC31CN(Cc2ccc(F)cc2)C1	30*	·	·	-2	38
OC[C@H]1[C@H](c2ccc(C#Cc3cccnc3)cc2)[C@@H]2CN(Cc3ccccc3F)CCCCN12	-3	4	·	-4	31
CC(CCC(C)C(C)(C)C)[C@@H]1CC[C@H]2C3C[C@H](OS(O)(=S)=S)[C@H]4C[C@H](OS(O)(=S)=S)[C@@H](OS(O)(=S)=S)C[C@]4(C)[C@H]3CC[C@]12C (some centres undefined) (tested in a mixture with another compound)	·	110*	5	·	·
Cn1c(=O)c(Nc2ccc(O)cc2)c2c3c(cccc31)C(=O)c1ccccc1-2	29*	·	-2	-2	-1
CC(CN1CCN(CCOCCO)CC1)CN1c2ccccc2Sc2ccc(Cl)cc21 (centres undefined)	20	12	-5	-15	12
NC(=O)CC(NC(=O)Cc1ccc(Cl)cc1)c1ccc(NC2CCCC2)c([N+](=O)[O-])c1 (centres undefined)	2	-17	49*	4	-36
CC(=O)Nc1ccc(Nc2ncnc(N)c2[N+](=O)[O-])cc1	50*	·	-5	0	-8
COc1ccccc1CNC(=O)C[C@H]1CC[C@H]2[C@@H](COC[C@@H](O)CN2Cc2cccc(-c3ccncc3)c2)O1	1	-2	·	0	8
O=C(O)c1ccc(N2CCc3ccccc32)c([N+](=O)[O-])c1	4	0	1	·	2
COc1cc2c(cc1OC)C(c1ccccc1)N(C(=O)c1cccc(S(C)(=O)=O)c1)CC2 (centres undefined)	-6	·	67*	-1	2
CCOC(=O)C1=C(C)NC(C)=C(C(=O)OCC)C1c1cccc([N+](=O)[O-])c1	0	2	4	·	-14
COc1ccc2c3c([nH]c2c1)[C@H](CO)N(C(=O)Cc1ccccc1)CC31CN(C)C1	-1	·	·	2	9
C[C@H]1CN([C@@H](C)CO)C(=O)Cc2cc(NC(=O)CCCN(C)C)ccc2O[C@@H]1CN(C)Cc1ccc(Oc2ccccc2)cc1	12	20	·	1	52*
CCCNC(=O)N1C[C@H](O)COC[C@@H]2O[C@H](CC(=O)NCc3ccncn3)CC[C@H]21	4	-3	·	4	-1
COc1ccc(CCN2CC(C(=O)NCCc3ccc(C)cc3)CC2=O)cc1OC (centres undefined)	2	5	0	48*	1
Cc1onc(-c2ccccc2)c1-c1csc(N/N=C/c2ccccc2Cl)n1	3	·	1	1	-16
C[C@@H]1CN([C@@H](C)CO)C(=O)CCCn2cc(nn2)CO[C@@H]1CN(C)S(=O)(=O)c1ccc2c(c1)OCCCO2	-2	-10	·	-1	0
COc1ccc2c3c(n(C)c2c1)[C@@H](CO)N(Cc1ccccc1F)CC31CCN(CC2CC2)CC1	33*	·	·	1	26
N#Cc1ccc(C(=O)NCC(c2ccco2)N2CCCC2)cc1 (centres undefined)	·	-1	-2	·	·
O=C(Cc1ccncc1)NCC[C@H]1CC[C@H](NC(=O)Nc2cccc(F)c2)[C@@H](CO)O1	4	-2	·	-2	-55
C[C@H](CO)N1C[C@H](C)[C@H](CN(C)Cc2ccc3c(c2)OCO3)Oc2ccc(NC(=O)CCN3CCOCC3)cc2C1=O	-3	-2	·	-3	5
SMILES	MLL AF4-AF9 inh	RAD54 branch	N-glyco inh	Casp6 inh	RAD52 inh
N#Cc1cc2[nH]c3ccccc3c2[n+](-c2ccc([N+](=O)[O-])cc2)c1N	2	26	28*	2	15
COc1ccc(NC(=O)Nc2ccc3c(c2)[C@H]2C[C@H](CC(=O)NCCc4ccccc4)O[C@@H](CO)[C@H]2O3)cc1	-9	-5	·	-1	-6
C[C@H]1CN([C@@H](C)CO)C(=O)c2cc(-c3ccccc3)cnc2O[C@@H]1CN(C)C(=O)Cc1ccccn1	-5	-12	·	0	-4
CC(=O)Nc1ccc(NC(=O)c2ccc(-c3c(C)noc3C)c3ccoc23)cc1	1	-6	?	1	-3
CCCC(=O)Nc1ccc2c(c1)C(=O)N(C)C[C@@H](OC)[C@@H](C)CN(CC1CCCC1)[C@H](C)CO2	-3	4	·	-6	-7
CN(C(=O)CSc1nc(-c2ccc(C(C)(C)C)cc2)c(C#N)c(=O)[nH]1)C1CCCCC1	0	2	1	35*	-44
CN(C)c1ccnc(Nc2ccccc2)c1C#N	-7	-2	2	2	-9
COCCCNc1nc2cc(OC)c(OC)cc2c2nc(-c3ccccc3)nn12	-3	39	0	-2	-2
COc1ccc2c(-c3cc4ccc(OCc5ccc(F)cc5)cc4oc3=O)cc(=O)oc2c1	1	·	37*	1	-15
Nc1cc2[nH]c(=O)c3ccccc3c2cc1Br	-1	·	10	0	3
Cc1ccc(C(c2cc(Cl)c3cccnc3c2O)N2CCN(C)CC2)cc1 (centres undefined)	·	8	43*	·	·
O=C(Nc1ccc(Cl)cc1)N1CCN(c2ccc3nnc(-c4ccc(F)cc4)n3n2)CC1	·	0	100*	·	·
O=C(Nc1ccc(NC(=O)c2ccc(Cl)cc2Cl)cc1)c1ccc2c(c1)OCO2	-8	-1	-2	-1	2
O=C1Cc2cccc(=O)c(O)c2C(=O)O1	-4	0	0	38*	-16
Cc1c(CCC(=O)O)c(=O)oc2c(C)c(OCc3cc4c(cc3Cl)OCO4)ccc12	-7	-5	2	43*	-10
O=C1C2C(C(=O)N1/N=C/c1cc([N+](=O)[O-])c(O)cc1O)C1C=CC2C12CC2 (centres undefined)	-6	·	-1	76*	-4
O=C(/C=C\c1ccco1)NC(=S)Nc1ccccc1O	3	·	0	49*	-46
Cc1noc(C)c1NC(=O)N(C)C[C@@H]1Oc2ccc(NC(=O)Nc3ccc(F)cc3)cc2CC(=O)N([C@H](C)CO)C[C@@H]1C	-2	-4	·	2	-9
